Results on 26 molecules are retold here after PubChem BioAssay.

Assay [1] deals with XIP peptide (Xip251-270) binding. Kind of assay: small-molecule binders of XIP peptide, primary screen, biochemical, small-molecule microarray, fluorescence 635/667 nm, 0.1 µg/mL protein (AID 1182). The following applies: fluorescent protein binding, 635 nm, higher = more signal, called active from +8 up or from −8 down.
Assay [2] deals with XIP peptide (Xip251-270). The assay is described as follows: small-molecule binders of XIP peptide, primary screen, biochemical, small-molecule microarray, fluorescence 635/667 nm, 0.5 µg/mL protein (AID 1183). The settings on record: small-molecule microarray binding, fluorescence 635 nm; higher = more signal.
Assay [3] can be described thus: Plasmodium falciparum growth inhibition, primary screen, strain 3D7, DAPI fluorescence, 100 nL (AID 1184).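 Further: parasites grown inside human red blood cells in medium with human serum.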 The settings on record: P. falciparum 3D7 growth, 3 d, higher = more signal.
Assay [4] has as its target Homeobox protein Hox-A13 (Mus musculus) (UniProt Q62424). Kind of assay: inhibitors of HoxA13-DNA binding, primary screen, biochemical, fluorescence polarization, labeled oligonucleotide (AID 1185). The settings on record: 15 min, higher = more signal, called active from +8 up or from −8 down.
Assay [5] in a line: inhibitors of hydroxyurea-induced Chk1 phosphorylation, primary screen, imaging, HeLa, phospho-Chk1 antibody, percent positive cells (AID 1186). The following applies: hydroxyurea-induced phospho-Chk1 immunofluorescence imaging, higher = more signal.
Assay [6] in a line: inhibitors of hydroxyurea-induced Chk1 phosphorylation, primary screen, imaging, HeLa, phospho-Chk1 nuclear intensity (AID 1187). The settings on record: hydroxyurea-induced phospho-Chk1 immunofluorescence imaging, higher = more signal.

Active and inactive are the calls of the source. Unless noted, how the calls were made is not given here.

Chain of Homeobox protein Hox-A13 (Mus musculus) (Q62424 whole entry, looked up): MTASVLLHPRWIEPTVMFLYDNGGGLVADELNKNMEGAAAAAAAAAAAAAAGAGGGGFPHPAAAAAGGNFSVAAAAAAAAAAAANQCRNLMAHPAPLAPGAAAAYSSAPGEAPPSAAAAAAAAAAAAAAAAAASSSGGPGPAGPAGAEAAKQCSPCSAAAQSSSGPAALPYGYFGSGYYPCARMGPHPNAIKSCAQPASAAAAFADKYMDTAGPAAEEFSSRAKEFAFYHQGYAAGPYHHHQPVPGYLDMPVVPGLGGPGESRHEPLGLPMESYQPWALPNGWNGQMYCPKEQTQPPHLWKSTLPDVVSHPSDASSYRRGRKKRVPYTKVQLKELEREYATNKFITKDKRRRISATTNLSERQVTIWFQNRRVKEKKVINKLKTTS

For the molecule `COc1ccccc1CN1C(=O)c2ccccc2[C@@]2(Cc3ccccc3N(C3CC3)C2=O)[C@@H]1c1ccc(CO)cc1`, the composite z-score in assay [1] was -0.0699 (inactive); in assay [2], 0.53. Further, the z-score in assay [3] is 0.35; in assay [4], -2.14 (inactive); in assay [5], 0.315 (inactive); in assay [6] it was 0.491 (inactive).

With `Cc1ccc(F)cc1S(=O)(=O)N[C@@H]1CCN(C(=O)c2ccc(OC(C)C)cc2)C1`, the composite z-score is 0.615 (inactive) in assay [1] and 0.805 in assay [2]. For the same molecule, the z-score is -1.21 in assay [3], -5.21 (inactive) in assay [4], 0.0079 (inactive) in assay [5] and -0.303 (inactive) in assay [6].

Turning to `CC(C)(C)OC(=O)CC[C@]1(C(=O)O)COC(c2ccc(OCCCO)cc2)=N1`, the composite z-score was 3.69 (inactive) in assay [1] and 0.532 in assay [2]. In addition, the z-score in assay [3] was 1.22; in assay [4] it was -1.32 (inactive); in assay [5], -0.325 (inactive); in assay [6] it was -0.122 (inactive).

As to `COc1ccc(C(=O)Nc2ccc3c(c2)[C@]2(O[C@@H](CCO)[C@H]([Si](C)(C)c4ccc(OC)cc4)[C@H]2C)C(=O)N3Cc2ccccc2)cc1`, the figures for the composite z-score in assay [1] and in assay [2] were 0.439 (inactive) and 0.45, respectively. The z-score in assay [3] was -2.88; in assay [4], -1.01 (inactive); in assay [5], -0.583 (inactive); in assay [6], -0.644 (inactive).

On to `COc1ccc([Si](C)(C)[C@H]2[C@H](CC(=O)N3CCC[C@H]3CO)O[C@@]3(C(=O)N(Cc4ccc(N5C(=O)c6cccc7cccc5c67)cc4)c4ccccc43)[C@@H]2C)cc1`, for which the values for the composite z-score in assay [1] and in assay [2] were 0.531 (inactive) and 0.803, respectively. Further, the z-score in assay [3] is -1.95; in assay [4] it was -3.9 (inactive); in assay [5] it was 0.171 (inactive); in assay [6], -0.4 (inactive).

Take `COc1cccc(C)c1NC(=O)O[C@H]1[C@H](OC(=O)Nc2ccccc2)[C@H](OC(=O)Nc2ccccc2)[C@@H](OC)O[C@@H]1CO`: the figures for the composite z-score in assay [1] and in assay [2] were 1.57 (inactive) and 0.401, respectively. In addition, the z-score in assay [3] is -1.51; in assay [4], -5.38 (inactive); in assay [5], -0.0198 (inactive); in assay [6] it was 0.136 (inactive).

On to `N#Cc1ccc(NN2C(C(O)c3ccco3)C=CC3C(=O)N(c4ccccc4)C(=O)C32)cc1` (stereo unspecified), for which the composite z-score in assay [1] was -0.323 (inactive); in assay [2], 0.347. Also, the z-score in assay [3] was 1.1; in assay [4] it was -1.96 (inactive); in assay [5], -0.124 (inactive); in assay [6] it was -0.228 (inactive).

For the molecule `CC(C)C[C@@H]1NC(=O)[C@@H]2C[C@H](C(=O)NCc3ccc(F)cc3)[C@H](c3ccc(O)cc3)N2C1=O`, the composite z-score in assay [1] was 0.8 (inactive); in assay [2] it was 0.655. In addition, the z-score in assay [3] is -0.395; in assay [4], -1.41 (inactive); in assay [5], 0.13 (inactive); in assay [6] it was 0.0555 (inactive).

On to `C=CCNC(=O)[C@H]1[C@@H]2C(=O)O[C@@H](c3ccccc3)[C@@H](c3ccccc3)N2[C@@H](c2ccc(O)cc2)[C@]12C(=O)N(C(=O)OCCOC)c1ccc(C#CC3(O)CCCCCC3)cc12`, for which the composite z-score in assay [1] was 1.44 (inactive); in assay [2], 0.842. Further, the z-score was 0.351 in assay [3], -2.42 (inactive) in assay [4], -0.213 (inactive) in assay [5] and 0.382 (inactive) in assay [6].

Turning to `C=C[C@@H](O)[C@H]1CC(c2ccccc2)=NO1`, the composite z-score was 0.465 (inactive) in assay [1] and -0.299 in assay [2]. The z-score is 0.99 in assay [3], -0.345 (inactive) in assay [4], -0.386 (inactive) in assay [5] and -0.573 (inactive) in assay [6].

With `COCCOC(=O)N1C(=O)[C@@]2(c3cc(C#CC4(O)CCCCCC4)ccc31)[C@H](C(=O)N1CCc3cc(OC)c(OC)cc3C1)[C@H]1C(=O)O[C@H](c3ccccc3)[C@H](c3ccccc3)N1[C@@H]2c1ccccc1OCCO`, the results for the composite z-score in assay [1] and in assay [2] were -0.0915 (inactive) and 0.771, respectively. The z-score in assay [3] was -1.99; in assay [4] it was 0.772 (inactive); in assay [5], 0.286 (inactive); in assay [6] it was 1.13 (inactive).

Take `CCCC[C@@H](O)C1=C(COc2ccccc2)Cn2c(=O)n(-c3ccccc3)c(=O)n2[C@H]1CO`: the composite z-score in assay [1] was 1.52 (inactive); in assay [2], 0.628. For the same molecule, the z-score in assay [3] was -0.471; in assay [4], -6.48 (inactive); in assay [5] it was -0.532 (inactive); in assay [6], 0.347 (inactive).

`COC(=O)[C@]1(Cc2ccccc2CN=[N+]=[N-])N=C(c2ccc(OCCCO)cc2)O[C@@H]1c1ccccc1CN=[N+]=[N-]`: the composite z-score in assay [1] was 0.319 (inactive); in assay [2], 0.728. Further, the z-score in assay [3] was -2.27; in assay [4] it was 0.13 (inactive); in assay [5] it was -0.716 (inactive); in assay [6], -0.601 (inactive).

Regarding `O=C1OCC=C[C@H]2OC34C=CCN(CCN5CCOCC5)C(=O)[C@H]3N(CCCCCO)C(=O)[C@@H]4[C@@H]12` (stereo partly specified), the composite z-score in assay [1] was 0.102 (inactive); in assay [2], 0.609. Moreover, the z-score in assay [3] was -0.285; in assay [4], -6.05 (inactive); in assay [5] it was 0.513 (inactive); in assay [6], -0.209 (inactive).

For `CCOC(=O)C[C@H]1[C@H](OC(=O)c2ccc(C(=O)c3ccccc3)cc2)[C@@H](NC(=O)C2CCCCC2)c2cc(OCCCO)ccc2N1C(=O)Cc1ccc(OC)cc1`, the composite z-score in assay [1] was 0.963 (inactive); in assay [2] it was 0.242. Moreover, the z-score is -1.12 in assay [3], -2.28 (inactive) in assay [4], 0.542 (inactive) in assay [5] and -0.129 (inactive) in assay [6].

Turning to `C=CCN1C(=O)[C@@]2(O[C@@H](CCO)[C@H]([Si](C)(C)c3ccc(OC)cc3)[C@H]2C)c2cc(NC(=O)[C@H](C)O)ccc21`, the results for the composite z-score in assay [1] and in assay [2] were 0.395 (inactive) and 0.603, respectively. Further, the z-score in assay [3] was -2.83; in assay [4], -5.68 (inactive); in assay [5], -0.455 (inactive); in assay [6], 0.18 (inactive).

Take `C=CC[C@@]1(C(=O)NCCN2CCOCC2)N=C(c2ccc(OCCCO)cc2)O[C@@H]1c1ccccc1`: the composite z-score is 0.202 (inactive) in assay [1] and 0.638 in assay [2]. Besides, the z-score was -0.825 in assay [3], -6.6 (inactive) in assay [4], 0.426 (inactive) in assay [5] and 0.0737 (inactive) in assay [6].

`COc1ccc([Si](C)(C)[C@@H]2[C@@H](CC(=O)N3Cc4ccccc4C[C@H]3CO)O[C@]3(C(=O)N(Cc4cccc(N5CCCCC5=O)c4)c4ccccc43)[C@H]2C)cc1`: the composite z-score in assay [1] was 1.63 (inactive); in assay [2], 0.737. In addition, the z-score in assay [3] was -2.91; in assay [4] it was -2.57 (inactive); in assay [5] it was -0.559 (inactive); in assay [6], -0.304 (inactive).

For the molecule `CN(C)C(=O)[C@@]1(CCS(=O)(=O)c2ccccc2)N=C(c2ccc(OCCCO)cc2)O[C@H]1c1ccccc1CN=[N+]=[N-]`, the results for the composite z-score in assay [1] and in assay [2] were 1.41 (inactive) and 0.653, respectively. Further, the z-score in assay [3] is -2.48; in assay [4], -5.32 (inactive); in assay [5], -0.359 (inactive); in assay [6], -0.243 (inactive).

For `CN(C)CCCCNC(=O)[C@H]1C[C@H]2C(=O)N[C@@H](CCCC[N+](C)(C)C)C(=O)N2[C@H]1c1cccc(OCCO)c1`, the results for the composite z-score in assay [1] and in assay [2] were 1.42 (inactive) and 0.689, respectively. Further, the z-score in assay [3] is -0.0344; in assay [4], -3.83 (inactive); in assay [5], -0.0589 (inactive); in assay [6], -0.216 (inactive).

Regarding `O=C(N1CCOCC1)[C@@]1(CCS(=O)(=O)c2ccccc2)COC(c2ccc(OCCCO)cc2)=N1`, the composite z-score in assay [1] was 0.429 (inactive); in assay [2] it was 0.599. For the same molecule, the z-score is -1.34 in assay [3], -5.88 (inactive) in assay [4], 0.145 (inactive) in assay [5] and 0.273 (inactive) in assay [6].

For the molecule `C[N+](C)(C)CCCC[C@@H]1NC(=O)[C@@H]2C[C@H](C(=O)O)[C@H](c3cccc(OCCO)c3)N2C1=O`, the composite z-score in assay [1] is 1.36 (inactive); in assay [2], 0.246. For the same molecule, the z-score in assay [3] was -0.0179; in assay [4], -3.69 (inactive); in assay [5] it was 0.153 (inactive); in assay [6], 0.16 (inactive).

As to `C=CCNC(=O)[C@H]1[C@@H]2C(=O)O[C@@H](c3ccccc3)[C@@H](c3ccccc3)N2[C@@H](c2ccc(OCCO)cc2)[C@]12C(=O)N(C(=O)OCCOC)c1ccc(C#CC3=CCCCC3)cc12`, the composite z-score in assay [1] is 0.377 (inactive); in assay [2] it was 0.799. Moreover, the z-score in assay [3] was -2.22; in assay [4], 2.62 (inactive); in assay [5], -0.142 (inactive); in assay [6], -0.108 (inactive).

As to `COC(=O)[C@@]1(Cc2ccccc2)[C@H]2c3cc(C(=O)N4CCCC4)n(Cc4ccc(OC(F)(F)F)cc4)c3C[C@H]2CN1C(=O)c1ccccc1`, the composite z-score is 0.511 (inactive) in assay [1] and 0.408 in assay [2]. The z-score in assay [3] is -1.4; in assay [4], -3.01 (inactive); in assay [5] it was 0.182 (inactive); in assay [6], -0.781 (inactive).

As for `COCCCNC(=O)[C@@H]1c2ccccc2C(=O)N(c2ccc(C)cn2)[C@H]1c1ccc(CO)cc1`, the values for the composite z-score in assay [1] and in assay [2] were -0.0692 (inactive) and 0.305, respectively. The z-score was -1.38 in assay [3], -0.943 (inactive) in assay [4], -0.106 (inactive) in assay [5] and 0.236 (inactive) in assay [6].

As to `C=CCOC(=O)[C@@H]1[C@H]2C(=O)O[C@H](c3ccccc3)[C@H](c3ccccc3)N2[C@H](c2ccc(OCCOC(=O)[C@@H]3C[C@@H]4C(=O)N[C@@H](CCCCNC(C)=O)C(=O)N4[C@@H]3c3ccc(O)cc3)cc2)[C@@]12C(=O)Nc1ccc(I)cc12`, the composite z-score in assay [1] was 0.0787 (inactive); in assay [2] it was 0.794. Further, the z-score in assay [3] was -1.61; in assay [4] it was -0.385 (inactive); in assay [5], 0.552 (inactive); in assay [6] it was 0.882 (inactive).
